Measured values reported in PubChem BioAssay AID686940 (The Scripps Research Institute Molecular Screening Center, 2013).
Out of some 370,000 compounds screened, about 2,600 (0.7%) were called active. What follows is part of a selection rich in actives, with near analogues and random picks from the rest. Unmarked numbers belong to inactive results.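 Rule for the calls: active = inhibition above a per-plate cutoff, mean inhibition of test wells between control levels plus 3 SD (cut at about 38% in these data); inactive = the rest.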

These molecules were tested against COUP transcription factor 2 (Homo sapiens) (UniProt P24468) (assay: NR2F2 transcriptional activity inhibitors, primary screen, cell-based, luciferase reporter, HEK293T, luminescence (AID 686940;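 note: cells cotransfected with COUP-TFII expression vector driving the NGFI-A reporter; 0% = median of COUP-TF2 test wells and 100% = reporter-only cells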)). Settings: HEK293T NGFI-A luciferase reporter, at 8.6 µM, hits give high values.
Sequence of COUP transcription factor 2 (Homo sapiens) (P24468 whole entry, looked up): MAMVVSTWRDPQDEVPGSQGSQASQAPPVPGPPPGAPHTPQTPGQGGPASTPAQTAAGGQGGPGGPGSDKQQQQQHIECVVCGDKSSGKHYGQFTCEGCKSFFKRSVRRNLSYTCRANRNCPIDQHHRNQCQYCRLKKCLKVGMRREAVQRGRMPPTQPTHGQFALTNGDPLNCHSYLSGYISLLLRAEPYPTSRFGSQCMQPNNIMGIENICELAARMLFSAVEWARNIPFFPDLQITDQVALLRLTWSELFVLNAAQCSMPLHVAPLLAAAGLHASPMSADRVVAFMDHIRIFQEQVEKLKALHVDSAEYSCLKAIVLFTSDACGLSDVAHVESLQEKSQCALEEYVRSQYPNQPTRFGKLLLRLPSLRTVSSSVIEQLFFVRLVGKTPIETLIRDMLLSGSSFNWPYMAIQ

Point of comparison: `Clc1ncn(CCOc2ccccc2)c1Cl`, inhibition 6.16%. Against it:
- Oc1ccc(/C=C/c2c(F)cccc2F)c2cccnc12 — higher, 14.9%
- N[C@@H](Cc1ccccc1)C(=O)N1CCC[C@@H]1C(=O)N1CCC2CCN(S(=O)(=O)c3ccccc3)CC21 (stereo not given in full) — lower, 2.4%
- O=C(CSc1nnc(COc2ccccc2)n1-c1ccc(Cl)cc1)Nc1ccc2c(c1)OCO2 — higher, 7.15%
- CN[C@H]1C[C@H]2c3cc(N4CCOCC4)ccc3CCN2C[C@H]1[C@H](C)O — lower, -0.62%
- O=C(O)c1ccc(NC(=O)c2ccc(COc3ccc(Cl)cc3)o2)cc1 — lower, -7.9%
- Cc1cc(OCc2ccc(C(=O)Nc3ccc(C(=O)O)cc3)o2)ccc1Cl — higher, 10.7%
- COC(=O)[C@H](C(C)C)N(CCCc1cn(Cc2ccccc2)nn1)S(=O)(=O)c1ccc(F)cc1Br — higher, 9.49%
- CC(=O)Nc1ccc(OC[C@@H](O)CN2CCC(C(O)(c3ccccc3)c3ccccc3)CC2)cc1 — lower, -20.7%
- COc1cccc(Cn2cc(COC(=O)Nc3ccc(F)cc3)nn2)c1 — lower, -23.7%
- CCCCCc1c(-c2cccc(Br)c2)ncn1CCc1ccccc1OC — higher, 6.5%
- CCCCc1c(-c2ccc(Cl)cc2)ncn1CCc1ccccc1OC — higher, 11.8%
- Cc1ccc(CSc2nnc(SCC(=O)NN=Cc3cc(Br)ccc3F)s2)cc1 — lower, -3.85%
- COc1ccc2c(c1)CN1CN(CCc3ccccc3)S(=O)(=O)CC21 (stereo not given) — higher, 16%
- COc1ccc(CNC(=O)C(C)n2nc(C)c3c(C)n(-c4ccccc4)nc3c2=O)c(OC)c1 (stereo not given) — higher, 10.4%
- Cc1nn(CC(=O)N2CCCCC2)c(=O)c2nn(-c3ccccc3)c(C)c12 — lower, -1.99%
- COC(=O)[C@]12C[C@H](CC(=O)NCCCN3CCCC3=O)C(=O)N(CCc3ccc(OC)c(OC)c3)C1=C[C@H](COCc1ccccc1)O[C@@H]2C — lower, -3.72%
- CCC(C)[C@@H](C(=O)OC)N(CCc1cn(Cc2ccccc2)nn1)S(=O)(=O)c1ccccc1Br (stereo not given in full) — lower, -9.93%
- CC(=O)Oc1ccc(C(=O)Nc2nccs2)cc1 — lower, -23.1%
- CC(C)(C)c1ccc(C(=O)Nc2cc(Cl)c(Br)cc2C(=O)O)cc1 — higher, 7.25%
- Clc1ccc(-n2c(SC/C=C/c3ccccc3)nnc2-c2ccco2)cc1 — higher, 13.9%
- Cc1ccc(Cn2cc(CN3[C@@H](CC(C)C)COc4ccc(Cl)cc4S3(=O)=O)nn2)cc1 — lower, -4.67%
- COc1ccc(NC(=O)C2Cc3c(-c4ccc(Cl)cc4)ccnc3O2)cc1 (stereo not given) — lower, 5.98%
- COc1ccc(NC(=O)C2(C)Cc3c(-c4cccc(NC(C)=O)c4)ccnc3O2)cc1OC (stereo not given) — lower, -4.02%
- O=C(CSc1nnc(-c2ccccn2)n1-c1ccccc1)Nc1ccc2cn[nH]c2c1 — higher, 13.3%
- CCCCNC(=O)C[C@@H]1C(=O)N(CCc2ccc(Cl)cc2)C2=CCCC[C@]21C(=O)OCC — higher, 15.3%
- C=CCN1C(=O)[C@H](CC(=O)N2CCN(C(=O)OCC)CC2)[C@@]2(C(=O)OCC)CCCC=C12 — lower, -10.2%
- O=C1CC[C@@H](COc2ccc3[nH]cc(-c4ccccc4)c3c2-c2ccccc2)N1 — lower, -9.36%
- N#Cc1ccc(C2=CC(=O)C[C@H](c3ccc(Cl)cc3)C2)cc1 — higher, 17.5%
- O=C1C=C(c2cccc(Cl)c2O)C[C@@H](c2ccc(F)cc2)C1 — lower, 4.63%
- Clc1c(OCCCn2ccnc2)ccc2ccccc12 — lower, -3.68%
- COCC(=O)N[C@@H]1C[C@@H]2O[C@@H](CO)CC[C@@H]2O[C@@H]1CCc1ccc(-c2ccccc2)cc1 — lower, 1.52%
- CC[C@@H](CCC(=O)N(c1ccccc1)c1ccccc1)C1CC1 — higher, 15.5%
- O=C1Nc2ccccc2OC1CC(=O)N1CCCCCCC1 (stereo not given) — higher, 18.8%
- O=C(OC12CCCN(C1)/C(=C/c1ccccc1)C2)c1ccco1 (stereo not given) — lower, -14.4%
- COc1cc(C(=O)OCCCN2CCOCC2)cc(OC)c1OC — lower, -1.26%
- CCOC(=O)C1=C(N)N2C(=O)C(C)SC2=C(C(=O)OCC)C1c1cc(OC)c(OC)c(OC)c1 (stereo not given) — lower, -10.4%
- C=CCN(Cc1ccc2c(c1)OCO2)C(C#CC1CC1)C(C)(C)C (stereo not given) — higher, 9.73%
- Cc1c(C(C)c2ccccc2O)[nH]c2ccccc12 (stereo not given) — higher, 13.6%
- CCOC(=O)[C@]12CCCC=C1N(Cc1ccc(OC)cc1)C(=O)[C@@H]2CC(=O)NCc1cccs1 — the same, 6.16%
- COC(=O)[C@]12C[C@H](CC(=O)NCc3cccc4ccccc34)C(=O)N(CCc3ccc(OC)c(OC)c3)C1=C[C@H](C1CCCC1)O[C@@H]2C — higher, 13.6%
- CCn1c(=O)c(=O)[nH]c2c(=O)oc3ccc(S(=O)(=O)Nc4ccc(OC)cc4)cc3c21 — lower, 4.47%
- CC(=O)c1c(C)oc2ccc(NS(=O)(=O)c3ccccc3)cc12 — higher, 21.9%
- COc1ccc(CN2C/C(=C/c3ccccc3)N3C(=O)C[C@@H](c4ccccc4)N=C23)c(OC)c1 — lower, 4.08%
- CC(=O)c1cc(-c2ccc3ccccc3c2)c(=O)n2c1CCC2 — higher, 16.2%
- Cc1cc2nnc(SCC(=O)N3CCN(c4ccccc4)CC3)n2c(N)n1 — higher, 8.19%
- Cn1c(CNC(=O)c2ccco2)nnc1SCC(=O)N1CCN(c2ccccc2)CC1 — lower, -5.83%
- COc1ccnc(NC(=S)N2CCN(c3ncc(C(F)(F)F)cc3Cl)CC2)c1 — lower, -6.96%
- CCCCCCN1CCS(=O)(=O)N(Cc2ccc(C(F)(F)F)cc2)C(C(=O)OC)C1 (stereo not given) — lower, 1.89%
- CC(=O)C1(C(=O)Nc2nccs2)CC(c2ccccc2C(F)(F)F)=NO1 (stereo not given) — lower, -12.3%
- COC(=O)c1cc(S(=O)(=O)N2CCN(c3ccccc3C)CC2)cn1C — higher, 10.7%
- CCn1c(SCC(C)=O)nc2sc3c(c2c1=O)CCCC3 — lower, -12%
- O=C(NCCc1ccc(F)cc1)c1ccc(S(=O)(=O)N2CCCCC2)cc1 — lower, -1.06%
- COc1ccccc1CNC(=O)c1ccc(Cl)c(S(=O)(=O)N2CCCC2)c1 — lower, 0.19%
- CCCC1CCC2(CCCN2CCOC(=O)NCc2ccccc2)CC1 (stereo not given) — lower, -2.03%
- O=C(NC1CCCCN(Cc2ccc(Cl)cc2)C1=O)c1ccc(Br)cc1 (stereo not given) — higher, 12.4%
- CCOC(=O)C1(Cc2ccccc2)CCN(Cc2cn(C(C)=O)c3ccccc23)CC1 — higher, 19.5%
- Fc1ccc(COc2cccc(-c3n[nH]c(=S)o3)c2)cc1 — lower, -3.8%
- CC(=O)c1ccccc1OCc1ccc(C(=O)c2ccccc2)cc1 — higher, 23.1%
- COc1ccc(Cn2cc(CN3[C@@H](CC(C)C)COc4cc(Br)ccc4S3(=O)=O)nn2)cc1 — lower, 0.76%
- CC(=O)Nc1ccc(S(=O)(=O)N2CCC(C(=O)NC3CC3)CC2)cc1 — lower, -8.71%
- CC(=O)Nc1ccc(NC(=O)C2CCCN(S(=O)(=O)c3ccc(Cl)cc3)C2)cc1 (stereo not given) — lower, -3.16%
- COC(=O)C1CN(Cc2ccc(F)cc2)CCS(=O)(=O)N1Cc1ccc(Cl)cc1 (stereo not given) — higher, 7.77%
- CN(C(=O)c1cccc(NC(=O)Cc2cccc(NC(=O)C3CCCN(C(=O)C4CC4)C3)c2)c1)C1CCC1 (stereo not given) — lower, 2.2%
- CN(C(=O)c1cccc(NC(=O)Cc2ccc([N+](=O)[O-])cc2)c1)C1CCC1 — higher, 33.2%
- CN(C(=O)c1cccc(NC(=O)Cc2ccc(NC(=O)C3CCN(C(=O)C4CCCCC4)CC3)cc2)c1)C1CCC1 — lower, -2.15%
- CN(CCc1ccccc1)C(=O)c1cccc(NC(=O)Cc2cccc(NC(=O)C3CCCN(C(=O)C4CCC4)C3)c2)c1 (stereo not given) — higher, 9.42%

`O=C(Nc1ccccc1Cl)/C(Cl)=C(\Cl)S(=O)c1ccccc1` (stereo not given) was tested, and the inhibition was 99% (active).
`Cc1ccccc1CS(=O)(=O)Cc1ccc(C(=O)Nc2ccc(Cl)cc2)o1` was tested, and the inhibition was 60.1% (active).
For `CCCCCc1c(-c2ccc(OC)c(OC)c2)ncn1CCc1ccccc1OC`, the inhibition was 57% (active).
In the case of `COc1ccc(OC)c(CNC(=O)Cn2nc(C)c3c(C)n(-c4ccc(C)cc4)nc3c2=O)c1`, the inhibition is reported as 39.4% (active).
`CSc1nccc(NC(=O)c2ccc(C(C)(C)C)cc2)n1` was tested, and the inhibition was 64.5% (active).
With `COc1ccc(NC(=O)C2Cc3c(-c4cccc(NC(C)=O)c4)ccnc3O2)cc1OC` (stereo not given) the inhibition was 45% (active).
With `CCOC(=O)N1CCN(C(=O)C[C@@H]2C(=O)N(CCc3ccc(Cl)cc3)C3=CCCC[C@]32C(=O)OCC)CC1` the inhibition was 45.6% (active).
With `O=C1C=C(c2ccnc3cc(Cl)ccc23)C[C@@H](c2ccc3c(c2)OCO3)C1` the inhibition was 56% (active).
With `c1ccc(Cc2ccc(OCCn3ccnc3)cc2)cc1` the inhibition was 54.5% (active).
With `CCCOC(=O)c1[nH]c2c(c1C)C(=O)CC(c1cc(OC)c(OC)c(OC)c1)C2` (stereo not given) the inhibition was 62.1% (active).
In the case of `COc1ccc(S(=O)(=O)Nc2ccc3oc(C)c(C(C)=O)c3c2)cc1`, the inhibition is reported as 42.4% (active).
With `Cn1c(Cc2cccc3ccccc23)nnc1SCC(=O)N1CCN(c2cccc(Cl)c2)CC1` the inhibition was 42.6% (active).
With `C=CCn1c(C)cc(C2=NNC(=NCC)SC2)c1C` the inhibition was 94.5% (active).
In the case of `NS(=O)(=O)c1ccc(CCNC(=O)c2ccc(Cl)c(S(=O)(=O)N3CCCCCC3)c2)cc1`, the inhibition is reported as 60.3% (active).
`Cc1nc2ccccc2cc1OCc1ccc(F)cc1` was tested, and the inhibition was 41.9% (active).
`O=C(Nc1ccc(S(=O)(=O)N2CCOCC2)cc1)C1CCN(S(=O)(=O)c2ccc(Cl)cc2)CC1` was tested, and the inhibition was 44.8% (active).
With `CN(C(=O)c1cccc(NC(=O)Cc2cccc([N+](=O)[O-])c2)c1)C1CCCCC1` the inhibition was 38.2% (active).
`CN(CCc1ccccc1)C(=O)c1cccc(NC(=O)Cc2cccc(NC(=O)C3CCCN(C(=O)CCc4ccccc4)C3)c2)c1` (stereo not given) was tested, and the inhibition was 44.5% (active).
